According to PubChem BioAssay AID504332 (National Center for Advancing Translational Sciences (NCATS), 2011):
About 31,000 (8.9%) of roughly 350,000 compounds were called active. Not shown: some 15% with an inconclusive outcome. What follows is part of a selection rich in actives, with near analogues and random picks from the rest. Where a call stands in place of a potency, no number is given. Values without a mark were called inactive. The call rests on the fitted dose curve; in most records, active means well fitted inhibition curve with a large enough effect; inconclusive means small, poorly fitted or top-dose-only effect; inactive means no such curve, though single readings can be large or run the other way.

Target: Histone-lysine N-methyltransferase EHMT2 (Homo sapiens) (UniProt Q96KQ7)
Sequence (Q96KQ7 913-1193 limits assumed): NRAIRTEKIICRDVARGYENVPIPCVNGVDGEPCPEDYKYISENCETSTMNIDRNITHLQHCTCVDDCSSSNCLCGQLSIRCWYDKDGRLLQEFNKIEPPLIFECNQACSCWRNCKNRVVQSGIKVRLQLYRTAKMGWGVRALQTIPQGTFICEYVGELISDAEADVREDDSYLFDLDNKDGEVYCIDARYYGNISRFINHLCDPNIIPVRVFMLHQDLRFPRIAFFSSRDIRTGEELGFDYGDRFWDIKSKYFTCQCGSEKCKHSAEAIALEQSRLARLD
Assay: qHTS Assay for Inhibitors of Histone Lysine Methyltransferase G9a; further: nearly all actives have a fitted effect of over 75% in size
Settings: G9a H3K9 monomethylation, AlphaScreen, 2 h; series mostly up to 59 µM
Description: Methylated lysines, on the N-terminal tails of histone proteins serve as epigenetic markers to recruit factors that can then modify local chromatin structure to lead to functional consequences. G9a and other members of the SUV39 family of the SET domain-containing superfamily of histone lysine methyltransferases (HMT) have been identified to specifically methylate Lys9 of histone H3 (H3K9). G9a catalyzes the mono- and di-methylation of H3K9 in mammalian euchromatic regions, where the resulting H3K9me2 is indicative of transcriptional repression. […] The inhibition of G9a will result in transcriptional activation and work synergistically with DNA methyltransferase and histone deacetylase inhibitors, to kill cancer cells. This qHTS assay for identification of G9a inhibitors is a chemiluminescence based AlphaScreen (PerkinElmer). Methylation of biotinylated-histone peptide is measured through specific antibody-based detection, in conjunction with streptavidin-coated donor and anti-IgG antibody-coated acceptor beads. The method is particularly well suited for detection of inhibitors acting by the desired histone peptide competitive mechanism and is applicable to testing other HMTs. Although AlphaScreen has significant advantages with its utility in a variety of epigenetic target assays, the primary screening data provided in this deposition should be used with caution due to the prevalence of screening artifacts. An AlphaScreen counterscreen is highly recommended to be run against any putative actives to eliminate non specific artifacts. Alternatively, one can use other AlphaScreen assays in PubChem to filter out promiscuous hits. Quinn et al. A chemiluminescence-based method for identification of histone lysine methyltransferase inhibitors. Mol Biosyst 6(5): 782-8. 2010. PMID: 20567762 [2] Baell,Holloway. New substructure filters for removal of pan assay interference compounds (PAINS) from screening libraries and for their exclusion in bioassays. J Med Chem. 53(7):2719-40. 2010. PMID: 20131845 NIH Molecular Libraries Probe Production Network [MLPCN] NIH Chemical Genomics Center [NCGC] Structural Genomics Consortium (SGC) NIH Grant: 5U54 MH084681-02
To each well of a 1,536w plate, 2ul of HMT enzyme (final 20nM) were added, using a nanoliter dispenser. The G9a- and GLP-inhibitor BIX-01294 (CID: 25150857) are used as an intraplate control, with a 16-point titration in duplicate. A Kalypsys pin-tool transferred 23nl of library compound solution in DMSO to each well. Following a 15 min incubation of enzyme with compounds at room temperature, 1ul mixture of b-H3K9 peptide substrate (final 500nM) and SAM cofactor (final 20uM) were added. Reactions were allowed to proceed at room temperature for 2 hours. Methylated b-H3K9 peptide product was detected with 0.5 ug/mL rabbit polyclonal anti-monomethyl histone H3K9 antibody (Abcam Inc., Cambridge, MA) and 20 ug/mL each streptavidin-coated donor and anti-rabbit IgG acceptor AlphaScreen beads. Antibody and beads were added in a 1ul dispense, for a final volume of 4ul, and plates were incubated, protected from the light, for 10 min at room temperature. Microplates were then read on an EnVision multilabel plate reader using the 1,536 plate HTS AlphaScreen aperture (excitation time 80 ms, measurement time 240 ms).
Potency means the concentration at half of the fitted maximal effect.

Structure (SMILES) | Potency | activity, negative = inhibition
COc1cccc(CNC(=O)CCCC(=O)Nc2cccc([N+](=O)[O-])c2)c1 | – | 26.3% [at 102 µM]
CCCn1c(=N)n(CC(O)COc2ccccc2OC)c2ccccc21 (configuration not stated) | inactive | –
Cc1ccc(N(C(=O)c2snc(C(N)=O)c2N)C(C(=O)NCC2CCCO2)c2c[nH]c3ccccc23)cc1 (configuration not stated) | inactive | –
Cc1cc(C)cc(NC(=O)Cn2nc(N3CCN(c4ccccc4)CC3)ccc2=O)c1 | inactive | –
CC(=O)c1c(-c2ccccc2)c2ccccc2[nH]c1=O | – | -27.3% [at 102 µM]
O=C(Nc1cc(C(F)(F)F)ccc1Cl)c1ccc2c(c1)CCN2S(=O)(=O)c1ccccc1 | inactive | –
COC(=O)c1c(-c2ccc(C)cc2)csc1N | 31.6 µM (active) | –
Cc1cc2c(cc1S(=O)(=O)CCC(=O)Nc1ccc(OC(F)(F)F)cc1)OCC(=O)N2 | inactive | –
CCN1CCN(CCNC(=O)c2ccc(/C=C3/Sc4ccccc4N(Cc4cccc(C)c4)C3=O)cc2)CC1 | 44.7 µM (active) | –
Fc1ccc(CSc2nc(NCc3ccccc3)c3ccccc3n2)cc1 | inactive | –
CN(CC(=O)Nc1cccc(F)c1)C(=O)C1=COCCO1 | inactive | –
CN(CC(=O)Nc1cccc(F)c1)C(=O)CC1CCCC1 | inactive | –
Cc1[nH]c2ccccc2c1C(=O)CN1CC(C)CC(C)C1 (configuration not stated) | – | -25.6% [at 102 µM]
COc1ccc(NC(=O)C2=CC(c3ccc(OC)c(OC)c3)=NS(=O)(=O)N2C)cc1 | inactive | –
COCCCNCC(=O)Nc1sc(C)c(C)c1C(=O)OC | 1 µM (active) | –
COc1ccc(/C=N/NC(=O)c2cccc(C(F)(F)F)c2)cc1 | inactive | –
CNc1ccc([N+](=O)[O-])cc1C(=O)O | inactive | –
CCN(CC)c1cc(NC2CCCCC2)c2c3c(onc13)-c1ccccc1C2=O | 7.08 µM (active) | –
CCc1ccc(S(=O)(=O)Nc2cc3c(C(=O)OCc4ccccc4)c(C)oc3c3ccccc23)cc1 | inactive | –
COc1ccc(Nc2nc(-c3ccccc3)cs2)cc1 | 12.6 µM (active) | –
CCNC(=S)NNC(=O)C1CCN(Cc2ccccc2)CC1 | inactive | –
CCOc1cc(C(=O)OCC(=O)Nc2cccc(C)c2)ccc1OCC(=O)N1CCOCC1 | inactive | –
Cc1ccc2c(=O)c(C(=O)c3cccc(Cl)c3)cn(CC(=O)NCc3ccccc3)c2n1 | inactive | –
CC(OC(=O)CNC(=O)c1ccco1)C(=O)Nc1ccc(Cl)cn1 (configuration not stated) | inactive | –

Structure (SMILES) | Potency | activity, negative = inhibition
COc1ccccc1N(C)S(=O)(=O)c1ccc(Cl)c(C(=O)Nc2ccncc2)c1 | inactive | –
O=C(COC(=O)CCc1nc2ccccc2c(=O)[nH]1)Nc1ccc(N2CCOCC2)cc1 | 50.1 µM (active) | –
c1ccc(C2=Nc3cccc4cccc(c34)N2)cc1 | 8.91 µM (active) | –
O=C(O)c1ccc(/C=N/NC(=O)c2ccc(Br)cc2)cc1 | inactive | –
O=C(CSc1nc2nccnc2c(=O)n1CCc1c[nH]c2ccccc12)Nc1ccccc1F | inactive | –
O=C(NCCc1ccc(C(F)(F)F)cc1)c1ccc2c(c1)OCO2 | inactive | –
COc1cc([N+](=O)[O-])ccc1NC(=O)COC(=O)CCOc1ccc(C)cc1 | inactive | –
CCOC(=O)c1c(-c2ccccc2)oc2cc(Br)c(O)cc12 | – | 16.8% [at 102 µM]
O=C(CN1CCCCCC1)Nc1ccc(Cl)cc1F | – | -4.75% [at 102 µM]
CCn1cc(C(=O)N(C)Cc2ccccc2)c(=O)c2cc(S(=O)(=O)N3CCCCCC3)ccc21 | inactive | –
Oc1ccc(/C=N/N(Cc2ccccc2)c2ccccc2)cc1 | 39.8 µM (active) | –
COc1cc(/C=N/O)ccc1OCc1ccc([N+](=O)[O-])cc1 | inactive | –
CCc1cccc(NC(=O)c2cnc(N3CCOCC3)c3ccccc23)c1 | inactive | –
CCC(=O)N1CCN(c2ccccc2NC(=O)COc2cccc(C)c2C)CC1 | inactive | –
CCOC(=O)CC1COCCN1C(=O)c1cc(COc2ccc(F)c(F)c2)on1 (configuration not stated) | inactive | –
NS(=O)(=O)c1cc(C(=O)OCC(=O)NNC(=O)c2ccccc2)ccc1Cl | inactive | –
COc1ccc2oc(C(=O)NCC(Cc3ccccc3)N(C)C)c(C)c2c1 (configuration not stated) | – | -3.8% [at 102 µM]
c1ccc(CC2CCN(c3nc4ccccc4n4cnnc34)CC2)cc1 | – | 26.6% [at 12.7 µM]
O=S(=O)(NCCc1ccc(Cl)cc1)c1cccs1 | inactive | –
CN(C)c1ccc(/C=C2\NC(=S)N(Cc3ccccc3)C2=O)cc1 | inactive | –
COC(=O)c1nc(NC(=O)c2ccc(F)cc2)n[nH]1 | 35.5 µM (active) | –
CCOC(=O)c1c(NC(=O)c2cc(-c3ccc(Cl)cc3)on2)sc2c1CCCC2 | 6.31 µM (active) | –
CCCNC(=O)c1ccc(N2CCC3(CC2)CC(c2cccc(Br)c2)=NO3)c(NC(=O)c2ccco2)c1 | – | 7.48% [at 2.33 µM]
